These compounds were tested on LEGO organoid PTCC (PTEN-/-; TP53-/-; CDKN2A-/-; CDKN2B-/-) (assay: bioluminescence (viable cell) signal fold change after vs before treatment, normalised to DMSO (ratio); higher = more tumour cell growth / less inhibition). Details: 10 µM; treatment time 6 days.
Procedure: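 Luc2-labelled iPSC-derived glioblastoma-like organoids (LEGOs, genotypes PT = PTEN-/-;TP53-/-, PTCC = plus CDKN2A/B-/-, PTN = plus NF1-/-) were treated with 10 uM drug for 6 days (applied every other day) at 37 C. Bioluminescence imaging was done before treatment and 2 days after the last dose. BLI signals were normalised to the DMSO control on the same day and then to the pre-treatment signal (N=3).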

Going from CO/N=C(\C(=O)N[C@@H]1C(=O)N2C(C(=O)[O-])=C(C[N+]3(C)CCCC3)CS[C@H]12)c1csc(N)n1.Cl.Cl.O [Cefepime Dihydrochloride Monohydrate] to Cl.Cc1ccsc1\C(=C\CCN1CCC[C@H](C1)C(O)=O)c1sccc1C [Tiagabine hydrochloride], the bioluminescence rises from 0.833 to 2.4.

First: CC(=O)Nc1ccc(O)cc1 [Acetaminophen]
Second: CC1=NN(c2ccccc2)C(=O)C1 [Edaravone]
The bioluminescence of the first is higher: 0.686 for the first, 0.508 for the second.

Going from CCCCCOC(=O)Nc1nc(=O)n([C@@H]2O[C@H](C)[C@@H](O)[C@H]2O)cc1F [Capecitabine] to Nc1ncnc2c1ncn2[C@@H]1O[C@H](CO)[C@@H](O)[C@H]1O [Adenosine], the bioluminescence falls from 1.71 to 0.746.

Going from O=NN(CCCl)C(=O)NC1CCCCC1 [Lomustine] to CCc1c2c(nc3ccc(OC(=O)N4CCC(N5CCCCC5)CC4)cc13)-c1cc3c(c(=O)n1C2)COC(=O)[C@]3(O)CC [Irinotecan], the bioluminescence rises from 1.17 to 2.25.

Compared with CNS(=O)(=O)Cc1ccc2[nH]cc(CCN(C)C)c2c1.O=C(O)CCC(=O)O [Sumatriptan succinate], CN(Cc1cnc2nc(N)nc(N)c2n1)c1ccc(C(=O)N[C@@H](CCC(=O)O)C(=O)O)cc1 [Methotrexate] is higher in bioluminescence: 0.433 for the first, 1.34 for the second.

First: CCC1(c2ccccc2)C(=O)NCNC1=O [Primidone]
Second: O=C1NC(=O)C(c2ccccc2)(c2ccccc2)N1 [Phenytoin]
The bioluminescence of the first is lower: 0.824 for the first, 0.982 for the second.

Compared with CN1CCN(CCCN2c3ccccc3Sc3ccc(C(F)(F)F)cc32)CC1.Cl.Cl [Trifluoperazine dihydrochloride], CNCCC(Oc1ccc(C(F)(F)F)cc1)c1ccccc1.Cl (centres undefined) [Fluoxetine hydrochloride] is higher in bioluminescence: 1.31 for the first, 1.74 for the second.

Compared with COc1ccc2c(c1)c(CC(=O)O)c(C)n2C(=O)c1ccc(Cl)cc1 [Indometacin], CCOC(=O)c1ccc(C#Cc2ccc3c(c2)C(C)(C)CCS3)nc1 [Tazarotene] is higher in bioluminescence: 1.24 for the first, 1.42 for the second.

First: NC(=O)N1c2ccccc2CC(=O)c2ccccc21 [Oxcarbazepine]
Second: Cl.CNCC\C=C1\c2ccccc2CCc2ccccc12 [Nortriptyline hydrochloride]
The bioluminescence of the first is higher: 0.951 for the first, 0.717 for the second.

First: Cl.CN(C)CC\C=C1\c2ccccc2C=Cc2ccccc12 [Cyclobenzaprine hydrochloride]
Second: O=C1[N-]C(=O)C(c2ccccc2)(c2ccccc2)N1.[Na+] [Phenytoin sodium]
The bioluminescence of the first is higher: 1.61 for the first, 1.45 for the second.

First: C[C@@H]1O[C@]2(CS1)CN1CCC2CC1.C[C@@H]1O[C@]2(CS1)CN1CCC2CC1.Cl.Cl.O [Cevimeline hydrochloride hemihydrate]
Second: CC[C@@H]1/C=C(\C)C[C@H](C)C[C@H](OC)[C@H]2O[C@@](O)(C(=O)C(=O)N3CCCC[C@H]3C(=O)O[C@H](/C(C)=C/[C@@H]3CC[C@H](Cl)[C@H](OC)C3)[C@H](C)[C@@H](O)CC1=O)[C@H](C)C[C@@H]2OC [Pimecrolimus]
The bioluminescence of the first is higher: 1.04 for the first, 0.535 for the second.

Going from CC[C@]1(O)C[C@H]2C[N@](CCc3c([nH]c4ccccc34)[C@@](C(=O)OC)(c3cc4c(cc3OC)N(C=O)[C@H]3[C@@](O)(C(=O)OC)[C@H](OC(C)=O)[C@]5(CC)C=CCN6CC[C@]43[C@@H]65)C2)C1.O=S(=O)(O)O [Vincristine sulfate] to CC(C)(C)c1cc(C(C)(C)C)c(NC(=O)c2c[nH]c3ccccc3c2=O)cc1O [Ivacaftor], the bioluminescence falls from 2.47 to 0.191.

Compared with Oc1c(I)cc(Cl)c2cccnc12 [Clioquinol], Cl.Nc1c2c(nc3ccccc13)CCCC2.O [Tacrine hydrochloride hydrate] is lower in bioluminescence: 1.47 for the first, 0.819 for the second.

Going from Cc1cn(-c2cc(NC(=O)c3ccc(C)c(Nc4nccc(-c5cccnc5)n4)c3)cc(C(F)(F)F)c2)cn1 [Nilotinib] to C[C@@H](O[C@H]1OCCN(Cc2nc(=O)[nH][nH]2)[C@H]1c1ccc(F)cc1)c1cc(C(F)(F)F)cc(C(F)(F)F)c1 [Aprepitant], the bioluminescence falls from 1.4 to 0.644.

Compared with Nc1nc2ccc(OC(F)(F)F)cc2s1 [Riluzole], FC(F)(F)C(Cl)Br (centres undefined) [Anestan] is lower in bioluminescence: 1.26 for the first, 0.664 for the second.

First: CCN(CC)CCNC(=O)c1c(C)[nH]c(/C=C2\C(=O)Nc3ccc(F)cc32)c1C [Sunitinib]
Second: COCCOC(=O)C1=C(C)NC(C)=C(C(=O)OC(C)C)C1c1cccc([N+](=O)[O-])c1 (centres undefined) [Nimodipine]
The bioluminescence of the first is lower: 0.536 for the first, 1.61 for the second.

First: CCCNS(=O)(=O)Nc1ncnc(OCCOc2ncc(Br)cn2)c1-c1ccc(Br)cc1 [Macitentan]
Second: CN1C(C(=O)Nc2ccccn2)=C(O)c2ccccc2S1(=O)=O [Piroxicam]
The bioluminescence of the first is lower: 0.835 for the first, 1.65 for the second.

Going from C[N+](C)(C)CCO.[Cl-] [Choline chloride] to C[C@@H]1O[C@@H]1P(=O)(O)O.NC(CO)(CO)CO [Fosfomycin Tromethamine], the bioluminescence rises from 0.614 to 1.69.

Compared with CC(C)(S)[C@@H](N)C(=O)O [d-penicillamin], O.O.O.O.[Li][O]C(=O)CC(O)(CC(=O)[O][Li])C(=O)[O][Li] [Lithium citrate tetrahydrate] is lower in bioluminescence: 0.914 for the first, 0.787 for the second.

Work on CN=C(NC#N)NCCSCc1nc[nH]c1C [Cimetidine] yielded a bioluminescence of 2.25.
